High-throughput results (PubChem)
Lassa entry: blocks Lassa virus binding or cell entry; Lassa virus pseudotyped entry inhibition, cell-based qHTS; Potency, µM (doses to about 49.2 µM), for the others: top-dose activity change, negative = inhibition, most hits filed as inhibitors; 18,000 tested, 4.1% active
Marburg entry: blocks Marburg virus binding or cell entry; Marburg virus pseudotype entry/binding inhibition, cell-based; Potency, µM (series often up to 49.2 µM), for inactives: at the highest dose activity change, negative = inhibition, most hits filed as inhibitors; 18,000 tested, 6.5% active
The depositor's hits bear a star; ? = inconclusive; . = no result shown; ! = not confirmed by another sample; [ ] = remark or other dose. Most compounds without a hit are left out; they make up all but 8.6% or so of the library. Calls follow the shape of the full dose curve; tested in HEK293 cells. % is scaled to controls: 0 for no effect and ±100 for the full control effect; potency is read from the fitted curve at half-maximal effect.

SMILES	Lassa entry	Marburg entry
CN(C)c1ccc(C(=C2C=CC(=[N+](C)C)C=C2)c2ccccc2)cc1	2.2µM*	1.4µM*!
Oc1ccc2c3c1O[C@H]1c4oc5ccccc5c4C[C@@]4(O)C(C2)N(CC2CC2)CC[C@]314	?	14µM*
O=C1C(SCCO)=C(SCCO)C(=O)c2ccccc21	8.9µM*	3.5µM*
N#Cc1c(NC(=O)c2ccccc2F)sc2c1CCCC2	12%	2%
CC[C@H]1OC(=O)C[C@@H](O)[C@H](C)[C@@H](O[C@@H]2O[C@H](C)[C@@H](O[C@H]3C[C@@](C)(O)[C@@H](O)[C@H](C)O3)[C@H](N(C)C)[C@H]2O)[C@@H](CC=O)C[C@@H](C)C(=O)/C=C/C(C)=C/[C@@H]1CO[C@@H]1O[C@H](C)[C@@H](O)[C@@H](OC)[C@H]1OC	1%	-20%
CC1(C)CCC2=C(O1)c1ccccc1C(=O)C2=O	7.1µM*	11µM*
O=C1C=C2C=C[C@@H]3C[C@@]2(O1)[C@H]1CCCCN31	?	14µM*
CCC[C@H]1CN(c2ccccc2)C(=O)[C@H]1CC(=O)NC	26%	47%
COc1ccc([C@]23Cc4cc(C#N)ccc4[C@H](O2)C2=C(CC4(CCCCC4)OC2=O)O3)cc1	-23%[8.59 µM]	1%[8.59 µM]
CCN1CCCC1CNC(=O)c1cnn(-c2nccc(-c3ccccc3OC)n2)c1-c1ccco1 (centres undefined)	-4%	?
O=C(OC1Cc2c(O)cc(O)cc2OC1c1cc(O)c(O)c(O)c1)c1cc(O)c(O)c(O)c1 (centres undefined)	-1%	8.9µM*
C=C1C(=O)[C@]23[C@H](O)[C@H]1CC[C@H]2[C@@]12COC3(O)[C@H](O)[C@@H]1C(C)(C)CC[C@@H]2O	?	18µM*
C[C@H]1CC[C@H]2C(=O)N(Cc3ccccc3)C[C@H](O)CN2[C@H]1c1cccc(Br)c1	.	-5%[8.59 µM]
O=C1C(Cl)=C(NCCN2CCOCC2)C(=O)c2ncccc21	11µM*	13µM*
CCOC(=O)C(C)=NNC(C)=O	-4%[8.59 µM]	-17%[8.59 µM]
CCOC(=O)[C@H](CS)NCCN[C@@H](CS)C(=O)OCC	?	-18%
O=S(=O)(NCCc1ccc(F)cc1)c1ccccc1Br	-12%	17%
C[C@@H]1[C@@H]2Cc3ccc(O)cc3[C@@]1(C)CCN2CC1CC1	-9%	-14%
CCO[C@@H]1C[C@@]1(C=C[C@@H](C)[C@H](OC)c1ccccc1Br)C(=O)OC	-30%[8.59 µM]	-14%[8.59 µM]
O=C(O)C1=CC(=C(c2ccc(O)c(C(=O)O)c2)c2ccc(O)c(C(=O)O)c2)C=CC1=O	3%	0.44µM*
CON=C1C[C@]2(C[C@@H]3C[C@@H](C/C=C(\C)C[C@@H](C)/C=C/C=C4\CO[C@@H]5[C@H](O)C(C)=C[C@@H](C(=O)O3)[C@]45O)O2)O[C@H](/C(C)=C/C(C)C)[C@H]1C	32µM*	28µM*
CC=COC(=O)N[C@@H](c1ccccc1)[C@]1(C(C)=O)CCOC1=O	24%[8.59 µM]	7%[8.59 µM]
Cc1c(N)nc(C(CC(N)=O)NCC(N)C(N)=O)nc1C(=O)NC(C(=O)NC(C)C(O)C(C)C(=O)NC(C(=O)NCCc1nc(-c2nc(C(=O)NCCCN[C@@H](C)c3ccccc3)cs2)cs1)C(C)O)C(O[C@@H]1O[C@@H](CO)[C@@H](O)[C@H](O)[C@@H]1O[C@H]1O[C@H](CO)[C@@H](O)[C@H](OC(N)=O)[C@@H]1O)c1cnc[nH]1 (some centres undefined)	3.5µM*	3.2µM*
CCN(CC)CCOC(=O)C(c1ccccc1)C1CCCCC1 (centres undefined)	-11%	?
CCCCCC(=O)N1C[C@@H](O)[C@H](n2cc(-c3ccc(F)cc3)nn2)C[C@H]1c1ccc(C)cc1	10%	-9%
SMILES	Lassa entry	Marburg entry
O=c1oc2ccccc2c2c1[C@H]1O[C@](c3ccsc3)(Cc3ccccc31)O2	2%[8.59 µM]	9%[8.59 µM]
CCOC(=O)CCN1C(=O)[C@@H]2[C@H]3[C@H](O)[C@H](O)CC(=NNC(=O)OCc4ccc(OC)cc4)[C@H]3CC[C@H]2C1=O	.	22%[8.59 µM]
COC(=O)NC(C=Cc1ccccc1)C(C(C)=O)C(=O)OC (centres undefined)	-11%[8.59 µM]	?
COc1cc(C=C2CCC/C(=C\c3ccc(O)c(OC)c3)C2=O)ccc1O	32µM*	?
COc1cccc2c1C(=O)c1c(O)c3c(c(O)c1C2=O)C[C@@](O)(C(=O)CO)C[C@@H]3OC1C[C@@H](N)[C@H](O)[C@H](C)O1 (some centres undefined)	?	0.89µM*
COc1ccc2c(c1)C[C@@H](C)O[C@]21C(=O)Nc2ccccc21	35%[8.59 µM]	71%[8.59 µM]
C/C(=C(\CCOC(=O)c1ccccc1)SS/C(CCOC(=O)c1ccccc1)=C(/C)N(C=O)Cc1cnc(C)nc1N)N(C=O)Cc1cnc(C)nc1N	-21%	-14%
O=C1Nc2ccccc2C2(CCN(CCc3ccc(C(F)(F)F)cc3)CC2)O1	?	11µM*
COc1c(O)c2c(=O)cc(OC)c3c4c(OC)cc(=O)c5c(O)c(OC)c(C[C@@H](C)OC(=O)c6ccccc6)c(c(c1C[C@@H](C)OC(=O)Oc1ccc(O)cc1)c23)c54	32µM*	?
CCCCCCC(=O)Cc1cc(OC)c(OC)cc1C=C(C(C)=O)C(=O)OC	17%[8.59 µM]	?
COC(=O)[C@]1(CC=Cc2ccccc2)C=C[C@@H](C)[C@H](c2ccccc2Br)N1C(=O)C(F)(F)F	15%[8.59 µM]	13%[8.59 µM]
NS(=O)(=O)c1ccc(Nc2cc(-c3cccc(O)c3)[nH]n2)cc1	43%	79%
COc1ccc([C@]23Cc4ccccc4[C@H](O2)C2=C(CCCC2=O)O3)cc1	-4%[8.59 µM]	57%[8.59 µM]
COc1ccc2c(c1)[C@H](C=Cc1ccccc1)[C@@H]([C@H](O)CO)O2	-6%[8.59 µM]	17%[8.59 µM]
O=C(NCC1CC1)c1ccc(-c2cccc(C(=O)NC3CC3)c2)cc1	36%	36%
COC(=O)[C@@]1(C=C2c3ccc(F)cc3[C@@H](OC)[C@@H]2C)[C@@H]2Oc3ccccc3[C@@H]21	1%[8.59 µM]	-17%[8.59 µM]
COc1cc(CNCc2cc3ccc(F)cc3nc2N2CCOCC2)cc(OC)c1OC	-10%	-9%
C[C@@H](Cc1ccccc1)NCCC(c1ccccc1)c1ccccc1	?	7.9µM*
COc1ccc(COC(=O)NN=C2C[C@@H](O)[C@@H](O)[C@@H]3[C@H]4C(=O)N(C[C@@H]5CCCO5)C(=O)[C@@H]4CC[C@H]23)cc1	0.6µM*	?
CC1(C)CN(Cc2ccccc2)C(=O)[C@@H]1CC(=O)Nc1ccc(Br)cc1	-10%	-28%
NC(=O)[C@@H]1C[C@]2(NC(=O)NC2=O)c2cc(F)ccc2O1	-14%	2%
CC(C)=CCCC(C)=CCON=C1C[C@@H](O)[C@@H](O)[C@@H]2[C@H]3C(=O)N(Cc4ccc5c(c4)OCO5)C(=O)[C@@H]3CC[C@@H]12	.	-44%[8.59 µM]
COC[C@@H]1N[S+](=O)([O-])c2ccc(Br)cc2O[C@@H]1c1ccccc1	-8%	-7%
Cc1ccc(-c2cc3c(NC(=O)C4CC4)ncnc3o2)cc1	27%	44%
CCCCC(F)(F)[C@@]1(O)CC[C@H]2[C@@H](CC(=O)[C@@H]2CCCCCCC(=O)O)O1	-16%	3%
